Assay results: PubChem BioAssay AID1159580 (chemical genetic matrix, 2015)
Where “and” joins values, the source holds several entries; their conditions need not be identical. Equal values may be shown once. About 2,000 (36%) of roughly 5,500 compounds were called active. Inconclusive results (about 18%) are left out. Rule as the data show it: active = normalized growth mostly below about 0.91 (no sharp cut-off); inconclusive = no clear call, values can overlap the other calls; inactive = mostly above about 0.92. This is one part of the list.

Assay: chemical genetic growth profiling, strain panel (AID 1159580);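 also: tested at 20 µM; growth read once vehicle control cultures reached saturation at 30 °C; 1 = growth at the plate median or of vehicle wells; lower values mean less growth of the strain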
Settings: growth OD

Measured: normalized growth

CCN(CC)CCNC(=O)c1cc(Cl)c(N)cc1OC
inactive: S. cerevisiae deletion strains, locus YJR075W, strain HOC1, hits give low values 0.998 | S. cerevisiae deletion strains, locus YKL009W, strain mrt4, hits give low values 1.01 | S. cerevisiae deletion strains, locus YKL068W, hits give low values 1.01 | S. cerevisiae deletion strains, locus YKL085W, strain MDH1 (second series), hits give low values 1 | S. cerevisiae deletion strains, locus YKL085W, strain MDH1, hits give low values 1 | S. cerevisiae deletion strains, locus YKL160W, strain elf1, hits give low values 0.97 | S. cerevisiae deletion strains, locus YKL190W, strain CNB1, hits give low values 1.02 | S. cerevisiae deletion strains, locus YKR001C, strain vps1, hits give low values 1 | S. cerevisiae deletion strains, locus YKR026C, strain gcn3, hits give low values 0.996 | S. cerevisiae deletion strains, locus YKR091W, strain srl3, hits give low values 0.972 | S. cerevisiae deletion strains, locus YLL001W, strain dnm1, hits give low values 0.921 | S. cerevisiae deletion strains, locus YLL026W, hits give low values 0.977 | S. cerevisiae deletion strains, locus YLL041C, strain sdh2, hits give low values 0.991 | S. cerevisiae deletion strains, locus YLR027C, strain aat2, hits give low values 0.983 | S. cerevisiae deletion strains, locus YLR039C, strain RIC1, hits give low values 0.996 | S. cerevisiae deletion strains, locus YLR058C, strain SHM2, hits give low values 1.01 | S. cerevisiae deletion strains, locus YLR102C, strain apc9, hits give low values 0.992 | S. cerevisiae deletion strains, locus YLR113W, strain HOG1, hits give low values 1.06 | S. cerevisiae deletion strains, locus YLR221C, strain rsa3, hits give low values 0.961 | S. cerevisiae deletion strains, locus YLR258W, strain gsy2, hits give low values 0.997 | S. cerevisiae deletion strains, locus YLR262C, strain YPT6 (second series), hits give low values 0.977 | S. cerevisiae deletion strains, locus YLR262C, strain YPT6, hits give low values 1.05 | S. cerevisiae deletion strains, locus YLR268W, strain sec22, hits give low values 0.963 | S. cerevisiae deletion strains, locus YLR320W, strain mms22, hits give low values 0.962 | S. cerevisiae deletion strains, locus YLR330W, strain CHS5, hits give low values 1 | S. cerevisiae deletion strains, locus YLR342W, strain FKS1 (second series), hits give low values 0.995 | S. cerevisiae deletion strains, locus YLR342W, strain FKS1, hits give low values 0.983 | S. cerevisiae deletion strains, locus YLR357W, strain rsc2, hits give low values 0.965 | S. cerevisiae deletion strains, locus YLR370C, strain arc18, hits give low values 0.973 | S. cerevisiae deletion strains, locus YLR371W, strain rom2, hits give low values 0.995 | S. cerevisiae deletion strains, locus YLR384C, strain iki3, hits give low values 0.976 | S. cerevisiae deletion strains, locus YLR418C, strain cdc73, hits give low values 0.976 | S. cerevisiae deletion strains, locus YML016C, strain PPZ1, hits give low values 1.01 | S. cerevisiae deletion strains, locus YML032C, strain rad52, hits give low values 0.987 | S. cerevisiae deletion strains, locus YML120C, strain ndi1, hits give low values 0.945 | S. cerevisiae deletion strains, locus YML124C, strain tub3, hits give low values 1 | S. cerevisiae deletion strains, locus YMR058W, strain fet3, hits give low values 0.983 | S. cerevisiae deletion strains, locus YMR078C, strain ctf18, hits give low values 0.994 | S. cerevisiae deletion strains, locus YMR125W, strain sto1, hits give low values 0.951 | S. cerevisiae deletion strains, locus YMR129W, hits give low values 0.995 | S. cerevisiae deletion strains, locus YMR205C, strain PFK2, hits give low values 0.954 | S. cerevisiae deletion strains, locus YMR223W, strain ubp8, hits give low values 0.997 | S. cerevisiae deletion strains, locus YMR231W, strain pep5, hits give low values 0.992 | S. cerevisiae deletion strains, locus YMR263W, strain SAP30, hits give low values 1.01 and 1 | S. cerevisiae deletion strains, locus YMR307W, strain GAS1, hits give low values 1.01 | S. cerevisiae deletion strains, locus YNL067W, strain RPL9B, hits give low values 1 | S. cerevisiae deletion strains, locus YNL071W, strain lat1, hits give low values 0.984 | S. cerevisiae deletion strains, locus YNL128W, strain TEP1, hits give low values 1.03 | S. cerevisiae deletion strains, locus YNL153C, strain GIM3, hits give low values 0.996 and 0.998 | S. cerevisiae deletion strains, locus YNL175C, strain NOP13, hits give low values 1 | S. cerevisiae deletion strains, locus YNL183C, strain NPR1, hits give low values 0.991 | S. cerevisiae deletion strains, locus YNL197C, strain WHI3, hits give low values 1.02 | S. cerevisiae deletion strains, locus YNL209W, strain ssb2, hits give low values 0.974 | S. cerevisiae deletion strains, locus YNL224C, strain SQS1, hits give low values 1.01 | S. cerevisiae deletion strains, locus YNL233W, strain BNI4, hits give low values 1 | S. cerevisiae deletion strains, locus YNL248C, strain rpa49, hits give low values 0.983 | S. cerevisiae deletion strains, locus YNL250W, strain rad50, hits give low values 0.992 | S. cerevisiae deletion strains, locus YNL271C, strain bni1, hits give low values 1 | S. cerevisiae deletion strains, locus YNL298W, strain CLA4, hits give low values 1 | S. cerevisiae deletion strains, locus YNL307C, strain MCK1, hits give low values 0.992 | S. cerevisiae deletion strains, locus YNL322C, strain KRE1 (second series), hits give low values 0.973 | S. cerevisiae deletion strains, locus YNL322C, strain KRE1, hits give low values 1.01 | S. cerevisiae deletion strains, locus YNR049C, strain mso1, hits give low values 0.962 | S. cerevisiae deletion strains, locus YNR052C, strain pop2, hits give low values 1.01 | S. cerevisiae deletion strains, locus YOL006C, strain TOP1, hits give low values 1.03 | S. cerevisiae deletion strains, locus YOL012C, strain htz1 1.1 | S. cerevisiae deletion strains, locus YOL147C, strain pex11, hits give low values 0.995 | S. cerevisiae deletion strains, locus YOR001W, strain rrp6, hits give low values 1 | S. cerevisiae deletion strains, locus YOR061W, strain CKA2, hits give low values 1 | S. cerevisiae deletion strains, locus YOR069W, strain VPS5, hits give low values 1.01 | S. cerevisiae deletion strains, locus YOR070C, strain gyp1, hits give low values 0.992 | S. cerevisiae deletion strains, locus YOR080W, strain dia2, hits give low values 0.987 | S. cerevisiae deletion strains, locus YOR083W, strain WHI5 (second series), hits give low values 0.999 | S. cerevisiae deletion strains, locus YOR083W, strain WHI5, hits give low values 0.964 | S. cerevisiae deletion strains, locus YOR106W, strain vam3, hits give low values 0.932 | S. cerevisiae deletion strains, locus YOR136W, strain idh2, hits give low values 0.994 | S. cerevisiae deletion strains, locus YOR144C, strain elg1, hits give low values 1 | S. cerevisiae deletion strains, locus YOR184W, strain ser1, hits give low values 0.986 | S. cerevisiae deletion strains, locus YOR231W, strain MKK1, hits give low values 1.05 | S. cerevisiae deletion strains, locus YOR265W, strain rbl2, hits give low values 0.993 | S. cerevisiae deletion strains, locus YOR270C, strain vph1, hits give low values 0.947 | S. cerevisiae deletion strains, locus YOR290C, strain snf2, hits give low values 0.909 | S. cerevisiae deletion strains, locus YOR316C, strain cot1, hits give low values 0.991 | S. cerevisiae deletion strains, locus YPL051W, strain arl3, hits give low values 0.998 | S. cerevisiae deletion strains, locus YPL055C, strain LGE1, hits give low values 1.02 and 1 | S. cerevisiae deletion strains, locus YPL078C, strain atp4, hits give low values 0.975 | S. cerevisiae deletion strains, locus YPL106C, strain sse1, hits give low values 0.971 | S. cerevisiae deletion strains, locus YPL240C, strain hsp82, hits give low values 0.98 | S. cerevisiae deletion strains, locus YPL241C, strain CIN2, hits give low values 1.01 | S. cerevisiae deletion strains, locus YPL256C, strain CLN2, hits give low values 1.13 | S. cerevisiae deletion strains, locus YPR119W, strain clb2, hits give low values 0.987 | S. cerevisiae deletion strains, locus YPR141C, strain kar3, hits give low values 0.993 | S. cerevisiae deletion strains, locus YPR163C, strain tif3, hits give low values 0.99 | S. cerevisiae deletion strains, locus YPR167C, strain met16, hits give low values 0.992 | S. cerevisiae deletion strains, strain wtn01, hits give low values 0.982 | S. cerevisiae strains, strain wild type, hits give low values 1.01
